Source: PubChem BioAssay AID1159580 (chemical genetic matrix, 2015)
About 2,000 (36%) of roughly 5,500 compounds were called active. About 18% were inconclusive and are not listed. Cut-off read from the data, not from the text of the source: active = normalized growth mostly below about 0.91 (no sharp cut-off); inconclusive = no clear call, values can overlap the other calls; inactive = mostly above about 0.92. The list shows a part of the results.

Experiment: chemical genetic growth profiling, strain panel (AID 1159580);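 note: tested at 20 µM; growth read once vehicle control cultures reached saturation at 30 °C; 1 = growth at the plate median or of vehicle wells; lower values mean less growth of the strain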
Details: growth OD

Measured: normalized growth

NCc1ccc(S(N)(=O)=O)cc1
inactive: S. cerevisiae deletion strains, locus YKL009W, strain mrt4, hits give low values 0.974 | S. cerevisiae deletion strains, locus YKL068W, hits give low values 0.987 | S. cerevisiae deletion strains, locus YKL085W, strain MDH1 (second series), hits give low values 0.982 | S. cerevisiae deletion strains, locus YKL085W, strain MDH1, hits give low values 0.982 | S. cerevisiae deletion strains, locus YKL160W, strain elf1, hits give low values 1.06 | S. cerevisiae deletion strains, locus YKL190W, strain CNB1, hits give low values 1.01 | S. cerevisiae deletion strains, locus YKR001C, strain vps1, hits give low values 1.02 | S. cerevisiae deletion strains, locus YKR026C, strain gcn3, hits give low values 1.01 | S. cerevisiae deletion strains, locus YKR091W, strain srl3, hits give low values 1 | S. cerevisiae deletion strains, locus YLL001W, strain dnm1, hits give low values 1.05 | S. cerevisiae deletion strains, locus YLL026W, hits give low values 1 | S. cerevisiae deletion strains, locus YLL041C, strain sdh2, hits give low values 0.996 | S. cerevisiae deletion strains, locus YLR027C, strain aat2, hits give low values 1.01 | S. cerevisiae deletion strains, locus YLR039C, strain RIC1, hits give low values 0.986 | S. cerevisiae deletion strains, locus YLR058C, strain SHM2, hits give low values 0.984 | S. cerevisiae deletion strains, locus YLR102C, strain apc9, hits give low values 0.988 | S. cerevisiae deletion strains, locus YLR113W, strain HOG1, hits give low values 1.01 | S. cerevisiae deletion strains, locus YLR221C, strain rsa3, hits give low values 1.05 | S. cerevisiae deletion strains, locus YLR258W, strain gsy2, hits give low values 1.01 | S. cerevisiae deletion strains, locus YLR262C, strain YPT6 (second series), hits give low values 1.04 | S. cerevisiae deletion strains, locus YLR262C, strain YPT6, hits give low values 1.02 | S. cerevisiae deletion strains, locus YLR268W, strain sec22, hits give low values 0.988 | S. cerevisiae deletion strains, locus YLR320W, strain mms22, hits give low values 1.06 | S. cerevisiae deletion strains, locus YLR330W, strain CHS5, hits give low values 0.989 | S. cerevisiae deletion strains, locus YLR342W, strain FKS1 (second series), hits give low values 1 | S. cerevisiae deletion strains, locus YLR342W, strain FKS1, hits give low values 1.01 | S. cerevisiae deletion strains, locus YLR357W, strain rsc2, hits give low values 1.01 | S. cerevisiae deletion strains, locus YLR370C, strain arc18, hits give low values 1.01 | S. cerevisiae deletion strains, locus YLR371W, strain rom2, hits give low values 0.985 | S. cerevisiae deletion strains, locus YLR384C, strain iki3, hits give low values 1.01 | S. cerevisiae deletion strains, locus YLR418C, strain cdc73, hits give low values 0.954 | S. cerevisiae deletion strains, locus YML016C, strain PPZ1, hits give low values 0.995 | S. cerevisiae deletion strains, locus YML032C, strain rad52, hits give low values 0.99 | S. cerevisiae deletion strains, locus YML120C, strain ndi1, hits give low values 1.04 | S. cerevisiae deletion strains, locus YML124C, strain tub3, hits give low values 0.99 | S. cerevisiae deletion strains, locus YMR058W, strain fet3, hits give low values 1.02 | S. cerevisiae deletion strains, locus YMR078C, strain ctf18, hits give low values 0.978 | S. cerevisiae deletion strains, locus YMR125W, strain sto1, hits give low values 1.04 | S. cerevisiae deletion strains, locus YMR129W, hits give low values 1 | S. cerevisiae deletion strains, locus YMR205C, strain PFK2, hits give low values 1.05 | S. cerevisiae deletion strains, locus YMR223W, strain ubp8, hits give low values 0.962 | S. cerevisiae deletion strains, locus YMR231W, strain pep5, hits give low values 0.993 | S. cerevisiae deletion strains, locus YMR263W, strain SAP30, hits give low values 0.999 | S. cerevisiae deletion strains, locus YMR307W, strain GAS1, hits give low values 1.01 | S. cerevisiae deletion strains, locus YNL067W, strain RPL9B, hits give low values 1 | S. cerevisiae deletion strains, locus YNL071W, strain lat1, hits give low values 1.01 | S. cerevisiae deletion strains, locus YNL153C, strain GIM3, hits give low values 1.01 | S. cerevisiae deletion strains, locus YNL183C, strain NPR1, hits give low values 0.956 | S. cerevisiae deletion strains, locus YNL209W, strain ssb2, hits give low values 1 | S. cerevisiae deletion strains, locus YNL233W, strain BNI4, hits give low values 0.99 | S. cerevisiae deletion strains, locus YNL248C, strain rpa49, hits give low values 1.04 | S. cerevisiae deletion strains, locus YNL250W, strain rad50, hits give low values 0.967 | S. cerevisiae deletion strains, locus YNL271C, strain bni1, hits give low values 0.985 | S. cerevisiae deletion strains, locus YNL298W, strain CLA4, hits give low values 0.991 | S. cerevisiae deletion strains, locus YNL307C, strain MCK1, hits give low values 0.992 | S. cerevisiae deletion strains, locus YNL322C, strain KRE1 (second series), hits give low values 1.02 | S. cerevisiae deletion strains, locus YNL322C, strain KRE1, hits give low values 0.999 | S. cerevisiae deletion strains, locus YNR049C, strain mso1, hits give low values 0.999 | S. cerevisiae deletion strains, locus YNR052C, strain pop2, hits give low values 0.987 | S. cerevisiae deletion strains, locus YOL006C, strain TOP1, hits give low values 0.97 | S. cerevisiae deletion strains, locus YOL012C, strain htz1 1.28 | S. cerevisiae deletion strains, locus YOL147C, strain pex11, hits give low values 0.985 | S. cerevisiae deletion strains, locus YOR001W, strain rrp6, hits give low values 0.972 | S. cerevisiae deletion strains, locus YOR061W, strain CKA2, hits give low values 0.993 | S. cerevisiae deletion strains, locus YOR069W, strain VPS5, hits give low values 0.99 | S. cerevisiae deletion strains, locus YOR070C, strain gyp1, hits give low values 1.01 | S. cerevisiae deletion strains, locus YOR080W, strain dia2, hits give low values 0.996 | S. cerevisiae deletion strains, locus YOR083W, strain WHI5, hits give low values 1.06 | S. cerevisiae deletion strains, locus YOR106W, strain vam3, hits give low values 1.06 | S. cerevisiae deletion strains, locus YOR136W, strain idh2, hits give low values 0.992 | S. cerevisiae deletion strains, locus YOR144C, strain elg1, hits give low values 0.987 | S. cerevisiae deletion strains, locus YOR184W, strain ser1, hits give low values 1 | S. cerevisiae deletion strains, locus YOR231W, strain MKK1, hits give low values 1.01 | S. cerevisiae deletion strains, locus YOR265W, strain rbl2, hits give low values 1.02 | S. cerevisiae deletion strains, locus YOR270C, strain vph1, hits give low values 1.06 | S. cerevisiae deletion strains, locus YOR290C, strain snf2, hits give low values 1.02 | S. cerevisiae deletion strains, locus YOR316C, strain cot1, hits give low values 0.993 | S. cerevisiae deletion strains, locus YPL051W, strain arl3, hits give low values 1.03 | S. cerevisiae deletion strains, locus YPL055C, strain LGE1, hits give low values 1.01 | S. cerevisiae deletion strains, locus YPL078C, strain atp4, hits give low values 1.06 | S. cerevisiae deletion strains, locus YPL106C, strain sse1, hits give low values 1.03 | S. cerevisiae deletion strains, locus YPL240C, strain hsp82, hits give low values 1.01 | S. cerevisiae deletion strains, locus YPL241C, strain CIN2, hits give low values 0.998 | S. cerevisiae deletion strains, locus YPL256C, strain CLN2, hits give low values 1.01 | S. cerevisiae deletion strains, locus YPR119W, strain clb2, hits give low values 0.993 | S. cerevisiae deletion strains, locus YPR141C, strain kar3, hits give low values 0.976 | S. cerevisiae deletion strains, locus YPR163C, strain tif3, hits give low values 0.995 | S. cerevisiae deletion strains, locus YPR167C, strain met16, hits give low values 0.99 | S. cerevisiae deletion strains, strain wtn01, hits give low values 0.987 | S. cerevisiae strains, strain wild type, hits give low values 1.01
